Source: PubChem
PLK1 PBD inh: PLK1 (human) polo-box domain binding inhibition | P53350 | Plk1 PBD binding of FITC phosphopeptide, fluorescence polarization | 2.8% of 360,000 active | Potency, µM, without a hit: max response, negative = inhibition, most hits filed as inhibitors | AID 720504; further: series mostly up to about 57 µM; on the % scale 0 is the no-effect control and ±100 the full control effect; nearly all actives have a fitted effect of over 65% in size
JMJD2A Tudor inh: inhibitors of human JMJD2A Tudor domain; O75164; AlphaScreen JMJD2A-Tudor / H3K4me3 peptide binding; Potency, µM (titrated, usually from 114 µM), without a hit: at the top dose activity change, negative = inhibition, usual class: inhibitors; 4.4% of 390,000 active; AID 504339; further: on the % scale 0 is the no-effect control and ±100 the full control effect; nearly all actives have a fitted effect of over 50% in size
HP1b binding inh: blocks HP1-beta chromodomain binding to methylated histone tails | AlphaScreen HP1-beta / biotin-H3K9me3 peptide binding | 0.56% of 390,000 active | Potency, µM (titrated, usually from 114 µM), inactives show top-dose activity change, negative = inhibition, actives largely listed as inhibitors | P83916 | AID 540317; further: nearly all actives have a fitted effect of over 70% in size
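Compound inhibition of the preformed complex between 50 nM HP1-beta and 50 nM biotinylated H3K9me3 peptide was read by AlphaScreen. Buffer was PBS pH 7.4 with 0.01% Tween-20. Incubations ran 30 min at room temperature, with 10 ug/mL donor/acceptor beads.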
BAZ2B block: inhibitors of human BAZ2B bromodomain; AlphaScreen BAZ2B-H3K14Ac peptide displacement; Potency, µM (top dose mostly 114 µM), without a hit: top-dose activity change, negative = inhibition, usual class: inhibitors; 4.4% of 360,000 active; further: on the % scale 0 is the no-effect control and ±100 the full control effect; nearly all actives have a fitted effect of over 60% in size
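BAZ2B (50 nM) with biotin-H3(5-23)K14Ac peptide (50 nM) in PBS pH 7.4, 0.01% Tween-20, preformed 30 min, then compound 30 min at room temperature; top concentration 110uM. AlphaScreen streptavidin donor/nickel chelate acceptor beads (10 ug/mL final), 20 min dark, signal read.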
L3MBTL1 block: inhibitors of human L3MBTL1. Q9Y468. AlphaScreen L3MBTL1–H3K9me1 peptide binding. 0.66% of 230,000 active. Potency, µM (top dose mostly 57.1 µM), for the others: top-dose activity, negative = inhibition, actives largely listed as inhibitors. AID 485360; further: on the % scale 0 is the no-effect control and ±100 the full control effect; nearly all actives have a fitted effect of over 60% in size
Target sequence (Q9Y468 whole entry, looked up): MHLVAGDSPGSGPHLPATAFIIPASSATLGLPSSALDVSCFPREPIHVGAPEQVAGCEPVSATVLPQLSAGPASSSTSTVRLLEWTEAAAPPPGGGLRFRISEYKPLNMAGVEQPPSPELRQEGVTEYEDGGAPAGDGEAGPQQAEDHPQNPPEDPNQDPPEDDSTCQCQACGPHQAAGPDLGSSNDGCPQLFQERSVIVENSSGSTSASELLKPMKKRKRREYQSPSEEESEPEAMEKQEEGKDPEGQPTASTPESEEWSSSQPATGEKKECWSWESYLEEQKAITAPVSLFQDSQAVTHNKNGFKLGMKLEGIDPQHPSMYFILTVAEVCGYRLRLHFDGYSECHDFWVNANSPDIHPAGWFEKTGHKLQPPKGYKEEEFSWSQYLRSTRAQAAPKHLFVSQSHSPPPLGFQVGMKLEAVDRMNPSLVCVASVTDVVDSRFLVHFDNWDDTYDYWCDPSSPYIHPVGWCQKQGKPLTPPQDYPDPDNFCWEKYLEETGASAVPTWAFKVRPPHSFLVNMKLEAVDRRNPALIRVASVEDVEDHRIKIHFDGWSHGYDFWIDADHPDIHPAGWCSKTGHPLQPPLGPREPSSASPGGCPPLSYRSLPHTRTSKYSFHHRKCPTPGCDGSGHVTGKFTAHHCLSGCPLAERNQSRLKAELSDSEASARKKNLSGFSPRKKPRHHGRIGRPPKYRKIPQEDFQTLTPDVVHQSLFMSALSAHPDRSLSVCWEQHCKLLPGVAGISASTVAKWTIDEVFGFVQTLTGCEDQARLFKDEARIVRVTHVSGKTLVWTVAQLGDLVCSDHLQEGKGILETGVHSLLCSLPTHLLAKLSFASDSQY
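L3MBTL1 (50 nM) pre-complexed 30 min with biotinylated H3(1-15)K9me1 peptide (75 nM), then compounds added for 30 min at room temperature; AlphaScreen streptavidin donor/nickel chelate acceptor beads (10 ug/mL final) read after 30 min dark incubation.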
VDR inh: inhibitors of human vitamin D receptor; P11473; VDR-SRC2-3 peptide fluorescence polarization, 2 h; Potency, µM, without a hit: max response, negative = inhibition, usual class: inhibitors; 0.93% of 400,000 active; further: on the % scale 0 is the no-effect control and ±100 the full control effect
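Measured by FP: displacement of SRC2-3 coactivator peptide from VDR by library compounds, following a two-hour ambient incubation.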
An asterisk follows results filed as active; ? = inconclusive; · = no result given; [ ] = another dose, or the depositor's remark. In the library only some 6.9% were active in any assay of this set; here they are far more common. The call rests on the fitted dose curve; in most records, active means well fitted curve in the direction sought with a large enough effect; inconclusive means small, poorly fitted or top-dose-only effect, or another doubt; inactive means no such curve, though single readings can be large; an effect the other way counts as inactive or inconclusive. Potency means the concentration at half of the fitted maximal effect.

SMILES	PLK1 PBD inh	JMJD2A Tudor inh	HP1b binding inh	BAZ2B block	L3MBTL1 block	VDR inh
CCOc1ccc2nc(NC(=O)c3nc(SCc4ccccc4F)ncc3Cl)sc2c1	·	-6%	40%	-3%	·	11%
C=CCc1cccc(OC)c1OCCOCCn1ccnc1	-15%	5µM*	?	35µM*	-13%	-5%
COc1ccc(-c2cnc(SCC(=O)Nc3cc(C)on3)n2Cc2ccco2)cc1	-4%	50µM*	?	45µM*	-20%	-13%
O=C(Nc1cccc(Cl)c1)N1CCC(CN2CCOCC2)CC1	·	0%	-15%	-1%	·	8%
COc1ccc(S(=O)(=O)C(C#N)c2nc3ccccc3nc2N2CCC(C)CC2)cc1 (centres undefined)	·	·	·	45µM*	2%	·
CC(=O)c1c(C)[nH]c(C(=O)OCC(=O)c2ccc(C)s2)c1C	-14%	-15%	11%	56µM*	-3%	14%
COCCCNCC(O)COc1ccccc1F (centres undefined)	-2%	1.3µM*	?	11%	·	-7%
COc1cc(NC(=O)c2nnn(CC(=O)Nc3cc(C)ccc3C)c2N)cc(OC)c1	·	5%	50%	8%[57.1 µM]	·	11%
CCC1CCCCN1CCCCOc1cccc(Cl)c1 (centres undefined)	-10%	18µM*	?	?	·	11%
c1nc(NCCCN2CCOCC2)c2cc(-c3ccc4c(c3)OCO4)ccc2n1	·	-28%	·	·	·	·
O=C1COc2ccc(-c3csc(NCCc4ccccc4)n3)cc2N1	-23%	?	-18%	50µM*	-15%	-14%
CCCOc1ccc(/C=C/C(=O)Nc2sc(C)c(C)c2C(=O)OCC)cc1OC	·	79µM*	?	-9%	·	16µM*
O=c1cc(-c2ccccc2)[nH]n1-c1ccc([N+](=O)[O-])cc1	21µM*	35µM*	?	45µM*	-2%	-18%
Cn1c(SCc2ccc(F)cc2)nnc1-c1ccccn1	-9%	?	30%	50µM*	-6%	9%
O=C(c1ccc(COc2ccccc2[N+](=O)[O-])o1)N1CCCCCC1	-1%	-24%	6%	-8%	1%	1%
COc1cc(Nc2ncc3c(n2)CCN(Cc2cc(Br)cs2)C3)cc(OC)c1	·	?	18%	-36%	·	11%
Cc1ccc(C)c(N2N=C(C(=O)O)CCC2=O)c1	0%	-7%	?	-20%	-5%	4%
O=S(=O)(NCCc1nnc2ccc(SCc3cccc(Cl)c3)nn12)c1ccccc1	·	-5%	39%	-35%	·	5%
COCCNC(=O)C(OC(=O)c1cc2oc(C)cc2n1C)C(C)C (centres undefined)	-6%	-15%	24%	79µM*	-7%	4%
CC(C)CSc1nnc2[nH]c(=O)cc(N)n12	-7%	-17%	19%	0%	26%	-10%
CC1=NN(c2ccccc2)C(=O)/C1=C/c1c(O)n(-c2ccc(F)cc2)[nH]c1=O	?	28µM*	?	40µM*	-1%	-14%
C=CCc1cccc2cc(C(=O)Nc3ccc(CC(=O)O)cc3)c(=O)oc12	-16%	-12%[11.4 µM]	-23%	32µM*	-10%	-3%
O=C1C=C(C2OC(CO)C(O)C2O)C(=O)N1 (centres undefined)	?	?	?	·	·	40µM*
COCCCn1c(C(=O)Nc2ccc3c(c2)OCO3)cc2c(=O)n3ccccc3nc21	3µM*	25µM*	10%	-4%	·	?
CC1(C)CC2CC(C)(CN2CC(O)c2ccccc2)C1 (centres undefined)	-11%	5.6µM*	-25%	?	·	2%
SMILES	PLK1 PBD inh	JMJD2A Tudor inh	HP1b binding inh	BAZ2B block	L3MBTL1 block	VDR inh
Cc1ccc(NC(=O)CSc2nnc(-c3nnn(-c4ccc(F)cc4)c3C)o2)cc1Br	·	-18%	13%	-8%	·	-11%
CC1CCCCC1NC(=O)CN1CCC(NC(=O)C(C)(C)C)CC1 (centres undefined)	-6%	·	·	·	·	·
COc1ccc(NC(=O)Cn2nnc(C(=O)NCc3ccc4c(c3)OCO4)c2N)cc1	-18%	-11%	11%	-2%	5%	-18%
O=[N+]([O-])c1ccc(O)c(/C=N/Nc2nc3ccccc3[nH]2)c1	-5%	?	17%	32µM*	?	-9%
COc1ccc(S(=O)(=O)NC2CCN(C#N)CC2)cc1	·	-3%	·	·	·	·
CC(=O)c1ccc(N2CCN(S(=O)(=O)c3cccc4nsnc34)CC2)cc1	27µM*	?	?	-25%	-11%	-6%
COc1cc(C(CCN2CCCC(C)C2)c2c(OC)cc(OC)c3c(C)cc(=O)oc23)cc(OC)c1OC (centres undefined)	·	-19%	?	·	·	2%
O=C(/C=C/c1ccccc1Cl)NC1CCCCC1	-19%	2%	16%	-3%	-4%	-6%
O=S1(=O)CC(O)C(N=Nc2c(O)n(Cc3ccccc3)c3ccccc23)C1 (centres undefined)	13µM*	-29%[11.4 µM]	?	?	-19%	?
COc1cc(CNCc2ccccn2)ccc1OCc1c(Cl)cccc1Cl	4%	?	20%	89µM*	?	14%
O=C(c1ccco1)N1CCN(Cc2nc3cc(Cl)ccc3c(=O)[nH]2)CC1	2%	14µM*	30%	-2%	14%	2%
O=C(NC1CCCC1)c1nc(-c2ccco2)oc1-c1ccccc1	0%	·	·	·	·	·
Cc1cc(NC(=O)CSc2nnc(-c3ccncc3)n2N)ccc1Br	-22%	79µM*	15%	11%	2%	-18%
CCOC(=O)CSc1nc2c(c(=O)[nH]c(=O)n2C)n1CCc1ccccc1	1%	-8%	19%	3%	-1%	8%
CCOC(=O)C1=C(C)N(c2ccc(OC)cc2)C(=O)/C1=C\c1cccs1	-20%	-31%	-3%	?	?	31%
O=C(NNC(=O)c1ccccc1O)c1cccc(Br)c1	-12%	-2%	44%	8%[57.1 µM]	5%	-6%
Cc1cccc(C(=O)n2nc(-c3ccco3)nc2NCc2ccccc2)c1	·	18%	4%	1%	·	14%
COc1cccc(CNCCc2c[nH]c3ccccc23)c1OCc1ccc(F)cc1	-3%	?	-30%	-31%	·	7%
Oc1ccc(/C=N/Nc2ccc(Cl)nn2)c(O)c1O	17µM*	11µM*	?	10µM*	·	-2%
